Results taken from the supplement of paper PMC7156485.
± gives the standard deviation of the averaged measurements.

Assays:
Details in all cases: concentration: 10 µM; 24 h
[1] = test system: HCC1569; experiment: cell number relative to DMSO (% of DMSO); higher = more cells (less growth inhibition / toxicity)
Summary of the method: (§1)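 HCC1569 and TDF cells were seeded at 800 per well in 384-well plates in RPMI with 10% FBS and treated with compounds at 10 µM for 24 h at 37 °C, in triplicate. After fixation in 3.7% formaldehyde, cells were stained with a rabbit anti-H1.0 antibody, an AlexaFluor 647 secondary and DAPI, and six fields per well were imaged at ×10. H1.0 nuclear intensity or cell number is given as percent of the plate control, using the median of replicates, with HCC1569 values smoothed for positional effects.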

[2] = test system: TDF; experiment: as above
Summary of the method: as §1

[3] = test system: TDF; experiment: H1.0 immunofluorescence intensity relative to DMSO (% of DMSO); higher = stronger H1.0 induction, active = 120 or more
Summary of the method: as §1

[4] = test system: HCC1569; experiment: H1.0 immunofluorescence intensity relative to DMSO (% of DMSO); higher = stronger H1.0 induction, active = 140 or more
Summary of the method: as §1
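Wherever H1.0 immunofluorescence intensity relative to DMSO is given: TDF is a line of transformed human dermal fibroblasts of mesenchymal origin.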
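Wherever cell number relative to DMSO is given: TDF denotes transformed human dermal fibroblasts of mesenchymal origin.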

SMILES	cell number [1]	cell number [2]	H1.0 immunofluorescence intensity [3]	H1.0 immunofluorescence intensity [4]
CC(C)(C)C1(O)CCN2CC3c4ccccc4CCc4cccc(c43)C2C1.Cl (single isomer, unassigned; (+)) [(+)-Butaclamol hydrochloride]	54	49.9	126 (active)	251 (active)
CC[C@H](C)[C@H](N)C(=O)N1CCC[C@H]1C(=O)N[C@H](C(=O)O)[C@@H](C)CC	102	85.3	97.2 (inactive)	103 (inactive)
O=C1Nc2ccccc2C1=Cc1c(Cl)[nH]c2ccccc12 [Cdk1 Inhibitor]	56.6	9.63	149 (active)	143 (active)
COC(=O)[C@@H](N)Cc1ccc(O)c(O)c1.Cl [L-3,4-Dihydroxyphenylalanine methyl ester hydrochloride]	102	110	94.8 (inactive)	96.8 (inactive)
CCn1cc(C(=O)O)c(=O)c2ccc(Cc3ccccc3)nc21 [Amfonelic acid]	101	94.6	92.2 (inactive)	95.4 (inactive)
O[C@@H]1[C@@H](O)[C@H](OC/C=C/c2ccccc2)O[C@H](CO[C@@H]2OC[C@H](O)[C@H](O)[C@H]2O)[C@H]1O	97	103	100 (inactive)	90.3 (inactive)
CC(C)C1C2CCC(C2)C1N.Cl (centres undefined)	99.9	105	93 (inactive)	90.8 (inactive)
CCCCC(=O)N(Cc1ccc(-c2ccccc2-c2nn[nH]n2)cc1)[C@H](C(=O)O)C(C)C	98.8	112	93.7 (inactive)	100 (inactive)
CN1CCC(=C2c3ccccc3CC(=O)c3sccc32)CC1.O=C(O)C=CC(=O)O [Ketotifen fumarate]	101	99.6	91.6 (inactive)	98.7 (inactive)
O=C(O)Cc1c[nH]c2ccc(O)cc12 [(5-hydroxy-3H-indol-3-yl)acetic acid]	105	94.7	94.7 (inactive)	103 (inactive)
CCCn1c(=O)[nH]c(=O)c2[nH]cnc21 [3-n-Propylxanthine]	104	105	92.3 (inactive)	101 (inactive)
Cc1cc(Nc2ncc3cc(-c4c(Cl)cccc4Cl)c(=O)n(C)c3n2)ccc1F	36.3	7.32	201 (active)	187 (active)
CC(=Cc1ccc(C(=O)O)cc1)c1ccc2c(c1)C(C)(C)CCC2(C)C	100.2 ± 0.57	106 ± 2.4	89.4 (inactive)	111 (inactive)
O=C1N=c2ccccc2=C1c1[nH]c2ccccc2c1NOCCC(O)CO (centres undefined) [Indirubin Derivative E804]	60.8	62.7	102 (inactive)	167 (active)
Cc1ccc(F)cc1C(=O)Nc1ccc(C(=O)N2Cc3cccn3Cc3ccccc32)c(Cl)c1	91.6	95.3	93.2 (inactive)	131 (inactive)
CS(=O)(=O)O.C[C@H](NCc1ccc(OCc2cccc(F)c2)cc1)C(N)=O	99.7	102	97.6 (inactive)	98.6 (inactive)
C=C[C@]1(C)C[C@@H](OC(=O)CO)[C@]2(C)[C@H](C)CC[C@]3(CCC(=O)[C@H]32)[C@@H](C)[C@@H]1O	96.4	115	106 (inactive)	95.9 (inactive)
CN(C)CCOc1cc(-c2cn[nH]c2)ccc1NC(=O)C1COc2ccccc2O1 (centres undefined)	103	95.7	87.3 (inactive)	112 (inactive)
CC(C)NCC(O)c1ccc(O)c(O)c1.O=C(O)C(O)C(O)C(=O)O (stereo not drawn) [S(+)-Isoproterenol (+)-bitartrate]	105	97.6	91.8 (inactive)	93.4 (inactive)
Cc1cc(Nc2cc(N3CCN(C)CC3)nc(Sc3ccc(NC(=O)C4CC4)cc3)n2)n[nH]1 [Tozasertib]	70.4	46.5	99.2 (inactive)	156 (active)
O=C(NCc1ccc2c(c1)OCO2)c1c(Cl)cccc1Cl [N-(1,3-benzodioxol-5-ylmethyl)-2,6-dichlorobenzamide]	97.3	103	97 (inactive)	105 (inactive)
CCCC(=O)Oc1ccc2[nH]c(C(=O)c3cc4ccccc4[nH]3)cc2c1 [PDGF Receptor Tyrosine Kinase Inhibitor II]	86.9	92.3	87.9 (inactive)	165 (active)
COc1cc2nccc(Oc3ccc(NC(=O)Nc4cc(C)on4)c(Cl)c3)c2cc1OC.O [VEGFR Tyrosine Kinase Inhibitor IV]	82.4	90.7	94 (inactive)	121 (inactive)
COC(=O)Nc1nc2ccc(S(=O)c3ccccc3)cc2[nH]1 (centres undefined) [Oxfendazole]	100	68.2	108 (inactive)	124 (inactive)
C=CCSC[C@H](N)C(=O)O [(2R)-3-(allylsulfanyl)-2-aminopropanoic acid]	103	95.1	88.7 (inactive)	90.1 (inactive)
CCCCCC(O)C=CC=CCC=CC=CC(O)CCCC(=O)O (centres undefined)	115	98.1	101 (inactive)	86.5 (inactive)

SMILES	cell number [1]	cell number [2]	H1.0 immunofluorescence intensity [3]	H1.0 immunofluorescence intensity [4]
CCOc1ccc(C(Nc2ccccn2)c2ccc3ccc(C)nc3c2O)cc1C (centres undefined)	87.7	84.1	94.8 (inactive)	115 (inactive)
CCCCCC(O)C=CC1C(O)CC(=O)C1CCCCCCC(=O)O (centres undefined) [Prostaglandin E1]	102 ± 2	109 ± 10	92.4 (inactive)	101 (inactive)
C[N+](C)(C)C(Cc1c[nH]c(=S)[nH]1)C(=O)[O-] [L-Ergothioneine]	107	102	101 (inactive)	100 (inactive)
CC(=O)Oc1ccc(C(c2ccc(OC(C)=O)cc2)c2ccccn2)cc1 [Bisacodyl]	94.2	102	86.4 (inactive)	125 (inactive)
Cn1cnc2c(NCc3ccccc3)nc(NCCO)nc21 [Olomoucine]	100	121	98.6 (inactive)	94.1 (inactive)
NC(=O)c1nnn(Cc2cc(Cl)c(C(=O)c3ccc(Cl)cc3)c(Cl)c2)c1N	75	73.8	95.5 (inactive)	151 (active)
CC(=O)OCC=C(C)C=CC=C(C)C=CC1=C(C)CCCC1(C)C [Vitamin A acetate]	98.7	107	91.8 (inactive)	119 (inactive)
CCC(=O)OC(OP(=O)(CCCCc1ccccc1)CC(=O)N1CC(C2CCCCC2)CC1C(=O)O)C(C)C (centres undefined) [Fosinopril]	99.8	86	96 (inactive)	101 (inactive)
COc1cc2ncnc(Nc3ccc(Oc4ccccc4)cc3)c2cc1OC [Src Kinase Inhibitor I]	88.6	94.7	106 (inactive)	147 (active)
COc1cc2nc(N3CCN(C(=O)C4COc5ccccc5O4)CC3)nc(N)c2cc1OC (centres undefined) [Doxazosin]	96.5	107	100 (inactive)	113 (inactive)
COc1ccc(C(=O)NCc2cccnc2)cc1C(=O)NCc1cccnc1 [Picotamide]	102.3 ± 0.66	103 ± 5.2	93.6 (inactive)	103 (inactive)
N#CC(=Cc1ccc(O)c(O)c1)C(=O)OCC=Cc1ccccc1	91.9	105	90.5 (inactive)	115 (inactive)
NCC1OC(OC2C(N)CC(N)C(OC3OC(CO)C(O)C(N)C3O)C2O)C(N)CC1O (centres undefined) [Tobramycin (free base)]	103	102	107 (inactive)	106 (inactive)
Clc1ccc2c(c1)C(N1CCNCC1)=Nc1ccccc1O2 [Amoxapine]	99.54 ± 0.74	99.9 ± 2.6	99.7 (inactive)	108 (inactive)
Cc1ncc(Cl)cc1NCc1ccc(C(=O)N[C@@H](CC2CCCC2)C(=O)NC2CC2)s1	96.6	96.1	99.9 (inactive)	101 (inactive)
CC(C)(CO)Cc1cc(C(C)(C)C)c(O)c(C(C)(C)C)c1	102	106	94.6 (inactive)	109 (inactive)
Cl.Cl.c1ccc2c3c([nH]c2c1)C1C2CCC(C4CCCNC42)N1CC3 (centres undefined)	99.8	100	97.2 (inactive)	101 (inactive)
CCCCCCCNC1CCCC1CCCCCCC(=O)O (racemic)	99.7	93.5	88.5 (inactive)	89.4 (inactive)
CCCCCCC=CCCCCCCCCC(=O)O [10(Z)-Heptadecenoic acid]	99.6	95.4	101 (inactive)	102 (inactive)
CC(C)(N)c1ccc(-c2nc3ccccc3nc2-c2ccccc2)cc1	95.6	95.3	106 (inactive)	103 (inactive)
CSc1cccc(Nc2ncc3cc(-c4c(Cl)cccc4Cl)c(=O)n(C)c3n2)c1	37.3	6.26	145 (active)	150 (active)
Nc1[nH]nc2nc3ccccc3nc12	95	104	101 (inactive)	115 (inactive)
COc1cc2nccc(Oc3ccc(NC(=O)NC4CC4)c(Cl)c3)c2cc1C(N)=O	83.8	94.9	89.2 (inactive)	122 (inactive)
CCCc1nc2c(C)cc(-c3nc4ccccc4n3C)cc2n1Cc1ccc(-c2ccccc2C(=O)O)cc1 [Telmisartan]	99.7	97.5	101 (inactive)	97.2 (inactive)
Nc1nc(OCc2cc(Br)cs2)c2[nH]cnc2n1 [6-[(4-bromo-2-thienyl)methoxy]-1H-purin-2-amine]	101	107	97.7 (inactive)	113 (inactive)
